Bioassay records from PubChem.
Shown are actives, neighbours in structure and some others; about 9.2% of the full set was active somewhere.
NPC1 prom act: qHTS Assay for NPC1 Promoter Activators; Huh7 NPC1 promoter luciferase reporter, 24 h; Potency, µM (titrated, usually from 9.22 µM), inactives show top-dose activation, hits mostly activators; 320,000 tested, 2.4% active; AID 485313, 2010; further: % of control where 0% means no effect; nearly all actives have a fitted effect of over 60% in size
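Huh7 reporter cells (NPC1 promoter driving luciferase) are dosed with compound for 24 h at 37 °C, 5% CO2; luciferase detection reagent is then added and luminescence measured after 10 min at ambient temperature.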
ELG1 genotox: qHTS screen for small molecules that induce genotoxicity in human embryonic kidney (HEK293T) cells expressing luciferase-tagged ELG1. HEK293T ELG1-luciferase reporter, luminescence, 16 h. Potency, µM (series often up to 46 µM), without a hit: at the top dose activity change, positive = activation, most hits filed as activators. 330,000 tested, 1.3% active. AID 504466, 2011; further: % of control where 0% means no effect; nearly all actives have a fitted effect of over 60% in size
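HEK293T cells expressing luciferase-tagged ELG1 were exposed to compound or DMSO vehicle for 16 hr at 37 °C and 5% CO2. Luciferase activity was then measured with ONE-Glo after 30 min at room temperature.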
ELG1 repair inh: qHTS screen for small molecules that inhibit ELG1-dependent DNA repair in human embryonic kidney (HEK293T) cells expressing luciferase-tagged ELG1; HEK293T ELG1-luciferase reporter, luminescence, 16 h; DNA damage induced by 5-fluorouridine; Potency, µM (top dose mostly 46.1 µM), for inactives: at the top dose activity change, negative = inhibition, hits mostly inhibitors; 330,000 tested, 2.3% active; further: on the % scale 0 is the no-effect control and ±100 the full control effect; nearly all actives have a fitted effect of over 55% in size
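Luminescence from the luciferase reporter, measured 30 min after ONE-Glo reagent at room temperature, was the read-out. Beforehand, 2,000 cells per well were exposed for 16 hr at 37 °C to 5-fluorouridine together with compound or vehicle.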
FLuc counter: qHTS profiling assay for firefly luciferase inhibitor/activator using purifed enzyme and Km concentrations of substrates (counterscreen for miR-21 project); Luciferin 4-monooxygenase (Photinus pyralis), P08659; purified FLuc, Km substrates, luminescence inhibition; Potency, µM (series often up to 57.5 µM), for the others: top-dose activity change, negative = inhibition, most hits filed as inhibitors; 360,000 tested, 6.9% active; AID 588342, 2011;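 further: plate controls were vehicle for no effect and reference inhibitor for full effect; nearly all actives have a fitted effect of over 55% in size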
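Biochemical qHTS of compounds, final roughly 60 µM downward over six points, against 10 nM purified firefly luciferase using Km concentrations of substrates (10 uM D-luciferin, 10 uM ATP) in Tris acetate pH 7.5 buffer; luminescence output.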
SMN2 splice up: qHTS Assay for Enhancers of SMN2 Splice Variant Expression | 210,000 tested, 2.8% active | AID 1458, 2008 | Potency, µM (highest dose often 46.1 µM), for inactives: top-dose activity change, positive = activation, most hits filed as activators | HEK293 SMN2-luciferase splicing reporter, luminescence, 30-36 h; further: % of control where 0% means no effect; nearly all actives have a fitted effect of over 55% in size
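HEK293 cells carry an SMN2 minigene-luciferase reporter in which exon 7 inclusion puts luciferase in frame. Cells were seeded at 2000 cells/well, attached for 10-12 hours, then exposed to compounds for 30-36 hours at 37C before ONE-Glo luminescence.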
Rab9 promoter act: qHTS Assay for Rab9 Promoter Activators; Huh7 Rab9 promoter-luciferase reporter, luminescence, 24 h; Potency, µM (doses to about 9.22 µM), for the others: at the highest dose activation, negative = inhibition, usual class: activators; 320,000 tested, 2.8% active; AID 485297, 2010; further: % of control where 0% means no effect; nearly all actives have a fitted effect of over 60% in size
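Cells were plated at 1500 per well in reduced-serum medium with 10% FBS and left 2 h. Compound in DMSO was then added for 24 h at 37 °C. Reporter signal was read by luminescence after 10 min with luciferase detection reagent.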
ELG1 FLuc counter: qHTS screen for small molecules that inhibit ELG1-dependent DNA repair: Hit Confirmation in Cell-Based Luciferin Assay; Potency, µM (doses to about 46.1 µM), for the others: top-dose activity change, negative = inhibition, actives largely listed as inhibitors; cell-free firefly luciferase luminescence counter-screen, ViewLux; shares compounds with ELG1 repair inh; 350 tested, 3% active; further: on the % scale 0 is the no-effect control and ±100 the full control effect
ELG1-Luc inh: HTS assay for small molecules that inhibit ELG1-dependent DNA repair in human embryonic kidney (HEK293T) cells expressing luciferase-tagged ELG1: Hit Confirmation; shares compounds with ELG1 repair inh; HEK293T ELG1-luciferase levels, luminescence; cells co-treated with 5-fluorouridine; Potency, µM (top dose mostly 46.1 µM), without a hit: at the top dose activity change, negative = inhibition, usual class: inhibitors; 670 tested, 68% active; AID 624248, 2012; further: on the % scale 0 is the no-effect control and ±100 the full control effect; nearly all actives have a fitted effect of over 55% in size
Target sequence (Q96QE3 whole entry, looked up): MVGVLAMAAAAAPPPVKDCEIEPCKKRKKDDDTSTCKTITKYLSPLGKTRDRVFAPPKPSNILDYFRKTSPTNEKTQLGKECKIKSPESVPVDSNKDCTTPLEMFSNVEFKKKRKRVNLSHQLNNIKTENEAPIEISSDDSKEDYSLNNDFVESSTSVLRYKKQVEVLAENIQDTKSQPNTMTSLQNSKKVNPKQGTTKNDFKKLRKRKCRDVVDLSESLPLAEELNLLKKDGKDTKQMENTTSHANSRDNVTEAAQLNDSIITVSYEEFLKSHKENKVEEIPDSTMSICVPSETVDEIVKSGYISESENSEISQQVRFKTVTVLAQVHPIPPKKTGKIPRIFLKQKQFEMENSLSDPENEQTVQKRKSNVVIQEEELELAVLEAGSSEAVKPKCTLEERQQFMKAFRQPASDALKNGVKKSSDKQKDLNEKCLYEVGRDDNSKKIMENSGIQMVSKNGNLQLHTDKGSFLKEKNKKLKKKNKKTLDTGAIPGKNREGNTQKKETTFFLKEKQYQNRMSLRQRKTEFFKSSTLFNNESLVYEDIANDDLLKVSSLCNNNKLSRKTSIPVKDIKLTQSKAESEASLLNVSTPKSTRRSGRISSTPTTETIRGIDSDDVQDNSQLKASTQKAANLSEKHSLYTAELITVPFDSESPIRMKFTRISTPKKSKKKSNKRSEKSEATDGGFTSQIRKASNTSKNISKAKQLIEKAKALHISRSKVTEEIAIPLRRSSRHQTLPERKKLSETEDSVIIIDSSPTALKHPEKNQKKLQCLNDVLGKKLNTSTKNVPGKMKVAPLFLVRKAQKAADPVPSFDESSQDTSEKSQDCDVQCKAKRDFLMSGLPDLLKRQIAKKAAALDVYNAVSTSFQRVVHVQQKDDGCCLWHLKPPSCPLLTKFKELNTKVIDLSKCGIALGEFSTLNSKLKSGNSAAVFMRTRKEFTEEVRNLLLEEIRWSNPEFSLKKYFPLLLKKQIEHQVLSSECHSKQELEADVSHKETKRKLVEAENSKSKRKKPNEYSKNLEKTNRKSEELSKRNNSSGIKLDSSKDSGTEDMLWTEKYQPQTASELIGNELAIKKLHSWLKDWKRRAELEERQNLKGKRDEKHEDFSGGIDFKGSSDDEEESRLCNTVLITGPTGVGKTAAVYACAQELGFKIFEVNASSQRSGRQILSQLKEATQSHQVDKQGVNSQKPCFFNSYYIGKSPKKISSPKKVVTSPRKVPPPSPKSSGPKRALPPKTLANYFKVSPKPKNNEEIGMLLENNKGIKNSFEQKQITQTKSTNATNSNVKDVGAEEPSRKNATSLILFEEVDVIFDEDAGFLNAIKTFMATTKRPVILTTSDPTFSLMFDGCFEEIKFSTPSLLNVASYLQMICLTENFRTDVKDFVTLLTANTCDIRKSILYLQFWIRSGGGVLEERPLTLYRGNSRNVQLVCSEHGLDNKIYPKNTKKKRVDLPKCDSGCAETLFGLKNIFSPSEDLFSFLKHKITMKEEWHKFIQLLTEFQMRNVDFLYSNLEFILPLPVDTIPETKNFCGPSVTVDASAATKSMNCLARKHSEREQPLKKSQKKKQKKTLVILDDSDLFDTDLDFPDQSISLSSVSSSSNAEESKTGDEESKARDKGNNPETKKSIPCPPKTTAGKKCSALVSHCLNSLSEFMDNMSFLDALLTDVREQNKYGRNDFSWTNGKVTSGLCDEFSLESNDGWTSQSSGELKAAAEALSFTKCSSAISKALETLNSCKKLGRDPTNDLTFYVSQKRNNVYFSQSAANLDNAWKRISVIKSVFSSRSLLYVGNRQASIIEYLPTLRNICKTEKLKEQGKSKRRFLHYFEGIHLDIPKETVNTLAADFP
ELG1-Luc MMS: MMS-stimulated human ELG1 repair inhibition, confirmed; shares compounds with ELG1 repair inh; HEK293T luciferase-tagged ELG1 level, MMS stimulated; Potency, µM (titrated, usually from 46.1 µM), inactives show top-dose activity change, negative = inhibition, most hits filed as inhibitors; 670 tested, 53% active; AID 624249; further: on the % scale 0 is the no-effect control and ±100 the full control effect; nearly all actives have a fitted effect of over 60% in size
ELG1 5-FU: qHTS screen for small molecules that inhibit ELG1-dependent DNA repair: Hit Confirmation with 5FU Viability; shares compounds with ELG1 repair inh; cell viability with 5-FU, ELG1-dependent repair; Potency, µM (titrated, usually from 46.1 µM), without a hit: at the highest dose activity change, negative = viability loss, actives largely listed as cytotoxic; 670 tested, under 10 active; AID 624250, 2012;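 further: ELG1-luc HEK293T cells cotreated with 5-fluorouridine at 10 µM final; viability measured 16 h after compound addition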
ELG1 MMS cell: qHTS screen for small molecules that inhibit ELG1-dependent DNA repair: Hit Confirmation with MMS Viability. shares compounds with ELG1 repair inh. Cell viability with MMS, ELG1-dependent DNA repair. Potency, µM (highest dose often 46.1 µM), inactives show top-dose activity change, negative = viability loss, hits mostly cytotoxic. 670 tested, 33% active. AID 624251, 2012;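 further: ELG1-luc HEK293T cells co-treated with 10 µM MMS; viability read 16 h after compound addition; on the % scale 0 is the no-effect control and ±100 the full control effect; nearly all actives have a fitted effect of over 60% in size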
ELG1 unstim viab: qHTS screen for small molecules that inhibit ELG1-dependent DNA repair: Hit Confirmation with Unstimulated Viability Assay. shares compounds with ELG1 repair inh. cell viability counter-screen, unstimulated, luminescence. Potency, µM (titrated, usually from 45.9 µM), for the others: at the highest dose activity change, negative = loss of viability, most hits filed as cytotoxic. 900 tested, 8% active;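 further: compound exposure lasted 16 hours before reading; on the % scale 0 is the no-effect control and ±100 the full control effect; nearly all actives have a fitted effect of over 55% in size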
FLuc enzyme: qHTS screen for small molecules that inhibit ELG1-dependent DNA repair: Hit Confirmation in Biochemical Luciferin Assay | shares compounds with ELG1 repair inh | purified firefly luciferase, luminescence counter-screen | Potency, µM (highest dose often 57.5 µM), for the others: top-dose activity, negative = inhibition, usual class: inhibitors | 350 tested, 10% active | AID 624253, 2012; further: on the % scale 0 is the no-effect control and ±100 the full control effect
* marks the source's active call; other numbers are inactive results; [ ] = dose if it differs, or a comment. The call rests on the fitted dose curve; in most records, active means well fitted curve in the direction sought with a large enough effect; inconclusive means small, poorly fitted or top-dose-only effect, or another doubt; inactive means no such curve, though single readings can be large; an effect the other way counts as inactive or inconclusive. Potency means the concentration at half of the fitted maximal effect.

Results for COc1cccc(/C=C/C(=O)OCC(=O)c2ccccc2)c1OC ?
ELG1 genotox: inconclusive; ELG1 repair inh: inconclusive; ELG1 unstim viab: -3%

Results for Cn1ncc(Br)c1C(=O)N/N=C/c1cccc(OC2CSC2)c1 ?
NPC1 prom act: -6%; ELG1 genotox: 2%; ELG1 repair inh: 4.1µM*; FLuc counter: -13%; SMN2 splice up: -10%; Rab9 promoter act: -13%; ELG1-Luc inh: -7%; ELG1-Luc MMS: 6%; ELG1 5-FU: -6%; ELG1 MMS cell: inconclusive; ELG1 unstim viab: -11%

Results for COc1ccc2cc(/C=C/C(=O)c3ccco3)c(Cl)nc2c1 ?
NPC1 prom act: inconclusive; ELG1 genotox: inconclusive; ELG1 repair inh: inconclusive; FLuc counter: inconclusive; SMN2 splice up: 2%; Rab9 promoter act: inconclusive

Results for CCCC(=O)N1CCc2cc(OC)c(OC)cc2C1COc1ccccc1OC (stereo not given) ?
NPC1 prom act: -3%; ELG1 genotox: 0%; ELG1 repair inh: -8%; FLuc counter: -3%; Rab9 promoter act: -4%; ELG1 FLuc counter: 10%; ELG1-Luc inh: 8.9µM*; ELG1-Luc MMS: inconclusive; ELG1 5-FU: 4%; ELG1 MMS cell: inconclusive; ELG1 unstim viab: -5%; FLuc enzyme: -5%

How did OC1(C(O)(c2ccc(-c3ccccc3)cc2)c2ccc(-c3ccccc3)cc2)CCCCC1 do in these assays?
SMN2 splice up: 4%[9.22 µM]
